This note sets out measurements from ChEMBL document CHEMBL1961873, “Compounds: GSK PKIS; Assays: Nanosyn kinase panel” (2012).

Structures are written as SMILES.

Assay [1] addresses Ribosomal protein S6 kinase alpha-6 (Homo sapiens) (UniProt Q9UK32). To be noted: at 1 µM.
Assay [2] concerns the target T1, Serine/threonine-protein kinase Sgk1 (Homo sapiens) (UniProt O00141).
T1 sequence (whole entry): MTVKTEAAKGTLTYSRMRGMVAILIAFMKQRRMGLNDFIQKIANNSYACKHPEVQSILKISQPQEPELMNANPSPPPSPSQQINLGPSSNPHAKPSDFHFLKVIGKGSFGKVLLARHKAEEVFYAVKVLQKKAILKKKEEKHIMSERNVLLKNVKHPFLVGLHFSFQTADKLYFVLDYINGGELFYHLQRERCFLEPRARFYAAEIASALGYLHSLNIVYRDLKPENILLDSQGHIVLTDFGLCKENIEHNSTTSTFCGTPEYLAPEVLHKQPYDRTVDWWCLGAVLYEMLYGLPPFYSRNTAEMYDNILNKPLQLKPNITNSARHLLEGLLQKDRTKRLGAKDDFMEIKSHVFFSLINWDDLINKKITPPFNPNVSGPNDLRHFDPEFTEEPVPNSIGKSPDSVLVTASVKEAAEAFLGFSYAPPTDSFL
The conditions noted are these: at 0.1 µM.

Assay [3] addresses T1, Serine/threonine-protein kinase Sgk1 (Homo sapiens). The conditions noted are these: at 1 µM.
Assay [4] deals with T2, Serine/threonine-protein kinase Sgk2 (Homo sapiens) (UniProt Q9HBY8).
T2 sequence (whole entry): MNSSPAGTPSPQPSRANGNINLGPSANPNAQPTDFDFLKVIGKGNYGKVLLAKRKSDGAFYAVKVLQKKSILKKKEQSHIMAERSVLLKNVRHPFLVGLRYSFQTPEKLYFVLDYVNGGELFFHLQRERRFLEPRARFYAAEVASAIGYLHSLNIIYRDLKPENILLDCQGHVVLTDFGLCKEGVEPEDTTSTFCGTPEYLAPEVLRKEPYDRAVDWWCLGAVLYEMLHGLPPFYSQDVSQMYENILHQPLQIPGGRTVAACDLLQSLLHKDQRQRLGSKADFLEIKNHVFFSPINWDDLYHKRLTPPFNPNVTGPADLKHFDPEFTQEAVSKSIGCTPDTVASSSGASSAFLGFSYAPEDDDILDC
To be noted: at 0.1 µM.

For assay [5], the target named is T2, Serine/threonine-protein kinase Sgk2 (Homo sapiens). To be noted: at 1 µM.
For assay [6], the target named is T3, Serine/threonine-protein kinase Sgk3 (Homo sapiens) (UniProt Q96BR1).
T3 sequence (whole entry): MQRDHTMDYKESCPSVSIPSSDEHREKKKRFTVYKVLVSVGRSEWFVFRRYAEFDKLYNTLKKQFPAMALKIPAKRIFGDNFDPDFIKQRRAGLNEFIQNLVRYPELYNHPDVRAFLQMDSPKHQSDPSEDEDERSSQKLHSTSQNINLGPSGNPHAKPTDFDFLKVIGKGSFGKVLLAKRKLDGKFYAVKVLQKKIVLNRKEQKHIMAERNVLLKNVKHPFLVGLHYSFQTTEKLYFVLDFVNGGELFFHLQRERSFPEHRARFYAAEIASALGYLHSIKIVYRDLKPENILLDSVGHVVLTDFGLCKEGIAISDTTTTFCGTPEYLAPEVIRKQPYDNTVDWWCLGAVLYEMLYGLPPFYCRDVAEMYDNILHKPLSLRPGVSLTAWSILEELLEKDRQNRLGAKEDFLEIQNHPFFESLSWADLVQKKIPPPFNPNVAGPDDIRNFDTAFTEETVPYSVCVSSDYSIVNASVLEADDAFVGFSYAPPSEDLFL
To be noted: at 0.1 µM.

The target in assay [7] is T3, Serine/threonine-protein kinase Sgk3 (Homo sapiens). The conditions noted are these: at 1 µM.
For assay [8], the target named is 5'-AMP-activated protein kinase catalytic subunit alpha-1 (Homo sapiens) (UniProt Q13131). To be noted: at 0.1 µM.
5'-AMP-activated protein kinase catalytic subunit alpha-1 (Homo sapiens), sequence (Q13131 whole entry, looked up): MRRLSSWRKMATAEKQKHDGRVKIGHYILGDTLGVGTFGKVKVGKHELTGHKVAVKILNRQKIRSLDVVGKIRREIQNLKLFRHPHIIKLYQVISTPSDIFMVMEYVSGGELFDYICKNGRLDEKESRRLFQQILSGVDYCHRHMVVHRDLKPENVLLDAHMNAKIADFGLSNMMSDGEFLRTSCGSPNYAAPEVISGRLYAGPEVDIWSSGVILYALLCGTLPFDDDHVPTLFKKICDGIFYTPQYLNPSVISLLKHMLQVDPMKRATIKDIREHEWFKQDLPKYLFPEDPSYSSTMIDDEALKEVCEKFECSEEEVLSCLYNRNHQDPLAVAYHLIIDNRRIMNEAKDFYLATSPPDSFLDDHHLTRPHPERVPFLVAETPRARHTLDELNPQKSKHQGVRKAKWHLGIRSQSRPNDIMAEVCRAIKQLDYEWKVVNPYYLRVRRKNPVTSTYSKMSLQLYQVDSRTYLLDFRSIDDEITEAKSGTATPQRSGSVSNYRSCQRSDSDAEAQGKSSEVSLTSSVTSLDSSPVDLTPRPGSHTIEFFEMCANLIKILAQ
Assay [9] shares this target. To be noted: at 1 µM.
In assay [10] the target is 5'-AMP-activated protein kinase catalytic subunit alpha-2 (Homo sapiens) (UniProt P54646). The conditions noted are these: at 0.1 µM.
5'-AMP-activated protein kinase catalytic subunit alpha-2 (Homo sapiens), sequence (P54646 whole entry, looked up): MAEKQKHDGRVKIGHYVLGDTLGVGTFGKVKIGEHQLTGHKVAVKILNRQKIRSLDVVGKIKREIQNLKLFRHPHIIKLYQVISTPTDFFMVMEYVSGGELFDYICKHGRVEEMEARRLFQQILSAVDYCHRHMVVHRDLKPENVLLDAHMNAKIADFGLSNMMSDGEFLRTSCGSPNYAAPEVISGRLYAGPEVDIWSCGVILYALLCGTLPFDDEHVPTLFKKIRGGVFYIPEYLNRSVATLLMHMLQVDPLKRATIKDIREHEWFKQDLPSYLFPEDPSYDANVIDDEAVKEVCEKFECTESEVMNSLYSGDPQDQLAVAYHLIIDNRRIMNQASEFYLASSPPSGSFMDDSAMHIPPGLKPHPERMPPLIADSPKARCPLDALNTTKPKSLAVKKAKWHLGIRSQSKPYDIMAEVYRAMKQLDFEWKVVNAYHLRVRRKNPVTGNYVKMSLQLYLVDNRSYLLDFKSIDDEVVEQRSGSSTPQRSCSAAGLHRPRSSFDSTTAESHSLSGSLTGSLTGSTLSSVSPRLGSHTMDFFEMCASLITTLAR
Assay [11] has the same target. To be noted: at 1 µM.
The target of assay [12] is T4, NUAK family SNF1-like kinase 1 (Homo sapiens) (UniProt O60285).
T4 sequence (whole entry): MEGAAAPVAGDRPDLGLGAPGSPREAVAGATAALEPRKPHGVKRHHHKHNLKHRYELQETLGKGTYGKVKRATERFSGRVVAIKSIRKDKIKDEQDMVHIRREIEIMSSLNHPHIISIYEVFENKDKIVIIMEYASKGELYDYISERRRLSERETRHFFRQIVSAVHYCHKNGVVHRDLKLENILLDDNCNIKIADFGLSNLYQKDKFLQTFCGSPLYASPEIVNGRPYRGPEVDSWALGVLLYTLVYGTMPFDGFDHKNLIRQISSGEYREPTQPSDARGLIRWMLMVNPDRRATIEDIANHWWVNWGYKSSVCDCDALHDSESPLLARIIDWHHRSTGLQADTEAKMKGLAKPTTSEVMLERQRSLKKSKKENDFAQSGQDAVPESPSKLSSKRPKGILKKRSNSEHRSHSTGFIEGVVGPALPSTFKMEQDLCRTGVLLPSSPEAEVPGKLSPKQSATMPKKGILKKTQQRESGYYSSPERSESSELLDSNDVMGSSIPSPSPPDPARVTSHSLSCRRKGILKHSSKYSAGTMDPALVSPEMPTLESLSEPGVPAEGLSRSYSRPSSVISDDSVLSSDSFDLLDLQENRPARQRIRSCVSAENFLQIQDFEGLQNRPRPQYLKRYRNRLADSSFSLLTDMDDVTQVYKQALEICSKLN
The conditions noted are these: at 0.1 µM.

Assay [13] deals with T4, NUAK family SNF1-like kinase 1 (Homo sapiens). To be noted: at 1 µM.
Assay [14] has as its target T5, Serine/threonine-protein kinase BRSK1 (Homo sapiens) (UniProt Q8TDC3).
T5 sequence (whole entry): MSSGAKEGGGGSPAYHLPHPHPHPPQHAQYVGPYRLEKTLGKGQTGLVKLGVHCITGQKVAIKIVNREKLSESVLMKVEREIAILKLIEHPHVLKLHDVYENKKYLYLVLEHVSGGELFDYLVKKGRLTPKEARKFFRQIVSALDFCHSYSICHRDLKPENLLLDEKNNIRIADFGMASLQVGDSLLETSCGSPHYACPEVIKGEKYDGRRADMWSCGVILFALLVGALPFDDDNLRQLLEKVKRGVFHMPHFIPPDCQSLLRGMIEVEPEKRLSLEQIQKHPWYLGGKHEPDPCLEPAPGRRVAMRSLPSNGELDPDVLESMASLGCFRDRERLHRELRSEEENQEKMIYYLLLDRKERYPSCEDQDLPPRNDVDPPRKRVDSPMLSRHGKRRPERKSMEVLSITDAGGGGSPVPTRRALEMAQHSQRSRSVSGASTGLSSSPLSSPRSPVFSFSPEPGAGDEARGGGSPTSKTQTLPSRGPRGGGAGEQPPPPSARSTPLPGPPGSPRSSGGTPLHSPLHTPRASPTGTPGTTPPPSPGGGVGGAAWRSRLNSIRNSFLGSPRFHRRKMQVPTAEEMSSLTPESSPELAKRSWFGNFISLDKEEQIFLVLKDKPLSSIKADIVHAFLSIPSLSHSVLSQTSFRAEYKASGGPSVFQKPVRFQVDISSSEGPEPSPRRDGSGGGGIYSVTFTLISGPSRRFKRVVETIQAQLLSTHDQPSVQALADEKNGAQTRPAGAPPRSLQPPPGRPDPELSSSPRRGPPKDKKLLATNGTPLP
The conditions noted are these: at 0.1 µM.

For assay [15], the target named is T5, Serine/threonine-protein kinase BRSK1 (Homo sapiens). The conditions noted are these: at 1 µM.
The target in assay [16] is T6, Serine/threonine-protein kinase BRSK2 (Homo sapiens) (UniProt Q8IWQ3).
T6 sequence (whole entry): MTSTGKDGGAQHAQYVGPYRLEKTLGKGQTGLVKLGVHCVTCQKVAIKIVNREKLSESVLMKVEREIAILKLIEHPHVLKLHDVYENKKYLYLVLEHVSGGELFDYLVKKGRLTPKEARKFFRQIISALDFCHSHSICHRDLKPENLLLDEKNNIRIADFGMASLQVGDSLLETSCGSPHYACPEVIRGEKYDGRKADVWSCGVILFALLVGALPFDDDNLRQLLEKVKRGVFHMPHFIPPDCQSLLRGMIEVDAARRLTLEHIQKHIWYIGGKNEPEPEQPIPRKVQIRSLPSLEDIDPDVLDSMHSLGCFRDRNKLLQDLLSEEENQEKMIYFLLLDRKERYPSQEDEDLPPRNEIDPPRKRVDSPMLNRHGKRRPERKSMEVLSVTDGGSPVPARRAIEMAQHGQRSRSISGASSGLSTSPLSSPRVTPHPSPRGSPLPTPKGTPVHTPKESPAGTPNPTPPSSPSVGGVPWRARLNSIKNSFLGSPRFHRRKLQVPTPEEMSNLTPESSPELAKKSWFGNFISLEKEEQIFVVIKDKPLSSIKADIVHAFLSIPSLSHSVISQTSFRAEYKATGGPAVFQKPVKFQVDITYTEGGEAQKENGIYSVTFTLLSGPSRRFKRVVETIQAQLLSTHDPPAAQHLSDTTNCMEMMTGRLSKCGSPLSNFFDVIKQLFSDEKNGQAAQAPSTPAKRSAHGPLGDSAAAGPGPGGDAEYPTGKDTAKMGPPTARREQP
The conditions noted are these: at 0.1 µM.

Assay [17] has as its target T6, Serine/threonine-protein kinase BRSK2 (Homo sapiens). To be noted: at 1 µM.
For assay [18], the target named is Calcium/calmodulin-dependent protein kinase type 1D (Homo sapiens) (UniProt Q8IU85). To be noted: at 0.1 µM.
Calcium/calmodulin-dependent protein kinase type 1D (Homo sapiens), sequence (Q8IU85 whole entry, looked up): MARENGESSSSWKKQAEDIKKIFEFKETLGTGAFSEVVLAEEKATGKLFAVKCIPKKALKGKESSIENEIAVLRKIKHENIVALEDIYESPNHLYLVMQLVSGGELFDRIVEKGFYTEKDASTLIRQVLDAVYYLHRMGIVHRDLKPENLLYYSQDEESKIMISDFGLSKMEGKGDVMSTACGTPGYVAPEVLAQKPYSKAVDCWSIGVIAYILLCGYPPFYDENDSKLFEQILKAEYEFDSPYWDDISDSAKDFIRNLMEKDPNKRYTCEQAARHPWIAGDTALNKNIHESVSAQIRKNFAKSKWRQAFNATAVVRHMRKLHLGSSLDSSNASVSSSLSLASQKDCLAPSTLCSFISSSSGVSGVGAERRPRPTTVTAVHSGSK
For assay [19] the target is unchanged. The conditions noted are these: at 1 µM.
The target in assay [20] is Calcium/calmodulin-dependent protein kinase type II subunit alpha (Homo sapiens) (UniProt Q9UQM7). To be noted: at 0.1 µM.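 Note: reported values are averages (mean inhibition of CAMK2A).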
Calcium/calmodulin-dependent protein kinase type II subunit alpha (Homo sapiens), sequence (Q9UQM7 whole entry): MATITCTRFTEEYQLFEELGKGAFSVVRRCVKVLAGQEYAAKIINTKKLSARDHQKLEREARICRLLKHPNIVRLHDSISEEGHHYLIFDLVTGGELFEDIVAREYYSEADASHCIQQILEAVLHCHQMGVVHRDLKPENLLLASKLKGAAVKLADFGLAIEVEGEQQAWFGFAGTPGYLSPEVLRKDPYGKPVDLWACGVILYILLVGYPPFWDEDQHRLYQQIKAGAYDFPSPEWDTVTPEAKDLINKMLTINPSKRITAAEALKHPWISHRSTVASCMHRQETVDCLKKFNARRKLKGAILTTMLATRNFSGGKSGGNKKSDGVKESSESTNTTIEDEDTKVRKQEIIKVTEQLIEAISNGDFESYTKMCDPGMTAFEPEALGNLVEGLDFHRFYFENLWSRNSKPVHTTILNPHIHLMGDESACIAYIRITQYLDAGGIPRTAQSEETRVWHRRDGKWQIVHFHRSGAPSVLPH

Ribosomal protein S6 kinase alpha-6 (Homo sapiens), sequence (Q9UK32 whole entry): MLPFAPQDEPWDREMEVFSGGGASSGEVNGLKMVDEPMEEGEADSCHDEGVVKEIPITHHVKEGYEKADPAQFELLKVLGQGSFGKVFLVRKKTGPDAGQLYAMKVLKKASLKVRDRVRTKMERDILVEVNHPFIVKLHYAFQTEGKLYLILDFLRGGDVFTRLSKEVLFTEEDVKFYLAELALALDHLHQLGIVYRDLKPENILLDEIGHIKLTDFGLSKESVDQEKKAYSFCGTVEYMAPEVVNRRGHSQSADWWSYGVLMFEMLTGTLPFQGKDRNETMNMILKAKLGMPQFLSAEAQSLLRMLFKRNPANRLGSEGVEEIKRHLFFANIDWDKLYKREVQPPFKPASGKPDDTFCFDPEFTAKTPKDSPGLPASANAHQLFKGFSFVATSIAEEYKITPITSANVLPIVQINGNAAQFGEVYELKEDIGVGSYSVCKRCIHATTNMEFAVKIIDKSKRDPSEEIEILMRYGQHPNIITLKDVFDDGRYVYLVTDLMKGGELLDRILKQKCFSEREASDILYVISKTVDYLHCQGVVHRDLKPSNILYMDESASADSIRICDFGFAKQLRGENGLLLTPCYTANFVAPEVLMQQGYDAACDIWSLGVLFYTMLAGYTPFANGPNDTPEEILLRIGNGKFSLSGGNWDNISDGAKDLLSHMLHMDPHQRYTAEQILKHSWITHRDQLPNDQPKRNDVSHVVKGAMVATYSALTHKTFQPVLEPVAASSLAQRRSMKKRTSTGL

For `Cc1ccc(C(=O)NC2CCCCC2)cc1-c1ccc(C(=O)NCC2CC2)cc1`, the inhibition (usually the change of the read-out against control, counted positive when it falls) in assay [1] is 1.2%; in [2] it was 3.14%; in assay [3], 2.69%; in assay [4] it was 1.32%; in assay [5] it was -1.56%; in assay [6], 2.99%. For the same molecule, the inhibition in assay [7] was found to be 0.67%; in assay [8], 2.86%; in assay [9], 0.6%; in assay [10], 3.32%; in assay [11], 1.51%; in [12], 2.83%. For the same molecule, the inhibition in assay [13] is 2.62%; in assay [14], 2.63%; in assay [15], 0.64%; in assay [16], 1.87%; in assay [17], -1.13%; in assay [18], 3.13%. Also, the inhibition in assay [19] amounted to 2.73%; in assay [20], 4.8%.

As to `Fc1cccc(COc2ccc(Nc3ncnc4cc(-c5ccc[nH]5)sc34)cc2Cl)c1`, the inhibition in assay [1] was 2.27%; in [2] it was 1.92%; in assay [3], 3.96%; in assay [4], -0.18%; in assay [5], 5.58%; in assay [6], 0.1%. The inhibition in assay [7] is 4.46%; in [8], 1.8%; in assay [9], 0.98%; in [10], 3.81%; in [11], 3.27%; in [12] it was 2.43%. Also, the inhibition was found to be 6.42% in assay [13]; 0.67% in [14]; 1.16% in assay [15]; 0.79% in [16]; 4.01% in assay [17]; 1.56% in assay [18]. For the same molecule, the inhibition is 1.16% in [19] and 0.3% in assay [20].

Turning to `CCn1c(-c2nonc2N)nc2c(C#CC(C)(C)O)nc(OC[C@@H](N)c3ccccc3)cc21`, the inhibition in assay [1] is 17.5%; in [2], 0.38%; in assay [3], 3.01%; in [4] it was 2.41%; in [5], 10.3%; in [6] it was 43.1%. Besides, the inhibition in [7] stood at 60.4%; in assay [8], 26.6%; in assay [9], 66.9%; in [10], 4.59%; in assay [11], 21.1%; in assay [12] it was 28%. Also, the inhibition in assay [13] was 94.5%; in assay [14] it was 0.41%; in assay [15] it was 4.9%; in assay [16] it was 0.42%; in [17] it was 5%; in assay [18], 0.26%. Also, the inhibition was 2.9% in assay [19] and -2.45% in assay [20].
